Laboratory results: PubChem BioAssay
For part of these data: Results with a measured potency or affinity are listed apart. Results filed as inconclusive are left out. The list shows a part of the results. Active and inactive are the calls of the source. Unless noted, the rule behind the calls is not given here.

How the values were obtained:
[1] = general cell-killing toxicity readout – plate reader, dry powder samples, cytotoxicity control for PAX8 inhibitor project, dose response (AID 743021)
[2] = A549 cell cytotoxicity, dose response, cytotoxicity control, plate reader, cherry-pick, antagonist series (AID 743412);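 note: 0% = neutral control wells and -100% = positive control wells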
[3] = IGROV1 cell killing – plate reader, dry powder samples, PAX8 inhibitor project, dose response (AID 743043);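 note: more negative means fewer viable cells or more cytotoxicity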
[4] = toxicity toward immortalized ovarian surface epithelium – cell-based, plate reader, dry powder samples, cytotoxicity control for PAX8 inhibitor project, dose response (AID 743045);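 note: 0% = neutral control median and -100% = positive control median; more negative values mean more cell killing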
[5] = A2780 cell killing – plate reader, dry powder samples, cytotoxicity control, dose response (AID 743046);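 note: 0% = neutral control wells and -100% = cytotoxic reference compound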
[6] = Ring1 de-repression measured by qPCR – cell-based, mouse ESC, RT-qPCR, cherry-pick, esBAF inhibitor project, confirmation (AID 743176;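 active = Ring1 gene expression raised more than 2-fold over untreated cells in both replicates at either tested dose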;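 note: Ring1 transcript normalised to actin housekeeping signal by TaqMan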); details: mouse ESC E14, Ring1 mRNA RT-qPCR fold change, stronger effect = higher value
[7] = Fgf4 repression measured by qPCR – cell-based, mouse ESC, RT-qPCR, cherry-pick, esBAF inhibitor project, confirmation (AID 743177;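 active = Fgf4 expression under 0.8 fold of control in both repeat measurements at one or both tested doses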;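 note: Fgf4 transcript normalised to actin in duplex TaqMan qPCR; cells exposed to compound for 24 h before lysis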); details: mouse ESC E14, Fgf4 mRNA qPCR fold change, stronger effect = lower value
[8] = Bmi1 mRNA increase in mouse ESCs – cell-based, RT-qPCR, mouse ESC, single point, cherry-pick, confirmation (AID 743180;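 active = Bmi1 expression fold change above 6 at either tested concentration, seen in replicate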;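 note: higher fold means more Bmi1 de-repression and stronger esBAF inhibition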); details: mouse ESC E14, Bmi1 mRNA qPCR fold, stronger effect = higher value
[9] = viability loss in A549 cells – cell-based, plate reader, single point, cherry-pick, cytotoxicity control (AID 743188); details: at 25 µM
[10] = viability loss in HepG2 cells – cell-based, plate reader, single point, cherry-pick, cytotoxicity control (AID 743189; in the data active = activity change below about -50%); details: at 25 µM, stronger effect = lower value
[11] = viability loss in HEK293 cells – cell-based, plate reader, single point, cherry-pick, cytotoxicity control (AID 743190; in the data active = activity change below about -38%, passing the limit was not always enough); details: at 25 µM
[12] = OVCAR-3 cell viability loss – plate reader, dry powder samples, PAX8 inhibitor project, dose response (AID 743044); details: max activity: at 35 µM, stronger effect = lower value unless noted

For CC(=O)NC(c1ccc(Cl)cc1)c1ccc2cccnc2c1O (centres undefined), the outcome [1] was “inactive”.
With COc1ccc(C)cc1NS(=O)(=O)c1ccc(-c2cnc(C3CC3)o2)cc1 the outcome [1] was “inactive”.
With CN(C(=O)OC(C)(C)C)c1ccc(-c2nc3ccccc3s2)cc1 the outcome [1] was “inactive” and the outcome [2] was “inactive”.
With CC(C)c1cc(C(=O)OCC(=O)N2CCN(C(=O)c3ccco3)CC2)c(O)c(C(C)C)c1 the outcome [1] was “inactive”, the outcome [3] was “inactive” and the outcome [4] was “inactive”. For the same compound, the outcome [5] was “inactive”.
With N#C[C@@H]1[C@@H](c2ccc(C#Cc3ccccc3F)cc2)[C@@H](CO)N1C(=O)C1CCCC1 the outcome [5] was “inactive”.
For O=C(Nc1ccc(OCC(F)(F)C(F)F)c(C(F)(F)F)c1)c1ccccc1O, the outcome [1] was “inactive”, the outcome [4] was “inactive” and the outcome [5] was “inactive”.
With CSC(=Nc1ccccc1)N=C(SCc1ccccc1)N(C)C the outcome [1] was “inactive”.
In the case of CN1c2ccccc2N(C)C1(C)c1ccccc1, the outcome [1] is reported as “inactive”.
In the case of Cn1c(CCN2CCCC2)nc2cc(NS(=O)(=O)c3ccc(Cl)cc3)ccc21, the outcome [1] is reported as “inactive”, the outcome [4] is reported as “inactive” and the outcome [5] is reported as “inactive”.
With CCCC1=Nc2cc(C(=O)NCCCOCC)ccc2Sc2ccccc21 the outcome [1] was “inactive”.
In the case of COc1ccc(CCNc2nnc(Sc3nnnn3-c3ccccc3)s2)cc1OC, the outcome [1] is reported as “inactive”.
With O=C(CCCN1C(=O)/C(=C\c2ccccc2OC(F)F)SC1=S)Nc1cccnc1 the outcome [1] was “inactive” and the outcome [5] was “inactive”.
With COc1cc2ccccc2cc1C(=O)Nc1ccncc1 the fold change ([6]; Ring1 fold increase, at 7 µM) was 1.36, the fold change ([6]; at 33 µM) was 1.54 (inactive) and the Fgf4 expression fold change ([7]; Fgf4 expression, at 7 µM) was 0.817. For the same compound, the Fgf4 expression fold change ([7]; at 33 µM) was 1.21 (inactive), the fold change ([8]; Bmi1 de-repression, at 7 µM) was 1.73 and the fold change ([8]; at 33 µM) was 2.14 (inactive). For the same compound, the cell viability change % (negative = cytotoxic) [9] was -3.23% (inactive), the activity change, negative = inhibition [10] was -16.4% (inactive) and the activity change, negative = inhibition [11] was 6.79% (inactive).
For N#C[C@@H]1[C@@H](c2ccc(C3=CCCCC3)cc2)[C@@H](CO)N1C(=O)NC1CCCCC1, the outcome [1] was “inactive”, the outcome [3] was “inactive” and the outcome [12] was “inactive”. For the same compound, the outcome [4] was “inactive” and the outcome [5] was “inactive”.
In the case of COc1cccc(C#Cc2ccc([C@@H]3[C@@H](C#N)N(C(=O)C4CCCCC4)[C@@H]3CO)cc2)c1, the outcome [1] is reported as “inactive”, the outcome [3] is reported as “inactive” and the outcome [12] is reported as “inactive”. The outcome [4] was “inactive” and the outcome [5] was “inactive”.
With COc1ccc(C(=O)CCc2ccccc2O)c(OC)c1 the fold change ([6]; Ring1 fold increase, at 7 µM) was 1.29, the fold change ([6]; at 33 µM) was 1.23 (inactive) and the Fgf4 expression fold change ([7]; Fgf4 expression, at 7 µM) was 0.836. For the same compound, the Fgf4 expression fold change ([7]; at 33 µM) was 0.979 (inactive), the fold change ([8]; Bmi1 de-repression, at 7 µM) was 1.55 and the fold change ([8]; at 33 µM) was 1.13 (inactive). For the same compound, the cell viability change % (negative = cytotoxic) [9] was -6.31% (inactive), the activity change, negative = inhibition [10] was -33.9% (inactive) and the activity change, negative = inhibition [11] was 14.9% (inactive).
With COc1cccc(C#Cc2ccc([C@@H]3[C@@H](C#N)N(C(=O)C4CCCC4)[C@@H]3CO)cc2)c1 the outcome [1] was “inactive”, the outcome [3] was “inactive” and the outcome [12] was “inactive”. The outcome [4] was “inactive” and the outcome [5] was “inactive”.
